PubChem BioAssay AID1569 (National Center for Advancing Translational Sciences (NCATS), 2009)
Inconclusive results are not listed. The source made the active and inactive calls. Calls follow the shape of the dose curve; as a rule, active = well fitted inhibition curve with a large enough effect; inconclusive = small, poorly fitted or top-dose-only effect, or effect the other way, or another doubt; inactive = no such curve, though single readings can be large or run the other way.

test: Confirmation Concentration-Response Assay for lipid storage modulators; conditions: Drosophila S3 cells, lipid droplet BODIPY/CellTracker ratio, 18-24 h; series mostly up to 46.1 µM; also: nearly all actives have a fitted effect of over 80% in size
How it was run: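 Cells at 5,000/well received compound as a titration plus oleic acid (added as 400 uM solution) and were incubated 18–24 h at 24 °C. BODIPY 493/503 lipid signal and CellTracker Red cell count were read by 488-nm laser-scanning cytometry. Activity was normalised to 20 uM Triacsin C.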
Potency is read from the fitted curve at half-maximal effect.

Structure (SMILES)	Potency
CCOc1ccc(CCNC(=O)COC(=O)COc2ccc(Br)cc2)cc1OCC	inactive
COc1ccc(-c2nc(C)ncc2N=Nc2ccccc2)cc1	25 µM (active)
CCOc1ccc(CCNC(=O)COC(=O)COc2cc(C)cc(C)c2)cc1OCC	inactive
O=C(NC1CCCc2c1cnn2-c1ccccc1F)c1ccccn1 (stereo not given)	0.0079 µM (active)
N#Cc1ccsc1NC(=O)CN1CCN(S(=O)(=O)c2cc(Cl)ccc2Cl)CC1	2.5 µM (active)
COc1ccc(CCNC(=O)COc2ccc(S(=O)(=O)NCC(C)C)cc2Cl)cc1OC	inactive
COc1ccc(C)cc1NC(=O)C1CCN(S(=O)(=O)c2cccc3cccnc23)CC1	15.8 µM (active)
COC(c1ccccc1)c1nnc(CCC(=O)NC2C3CC4CC(C3)CC2C4)o1 (stereo not given)	5.6 µM (active)
CC(=O)Nc1cccc(C(=O)NC2CCCc3c2cnn3-c2ccccc2F)c1 (stereo not given)	14.1 µM (active)
Cc1ccc(C(C(=O)NC2CCCCC2)N(Cc2ccco2)C(=O)Cc2c[nH]c3ccccc23)o1 (stereo not given)	4.45 µM (active)
CN(C1=C(N2CCOCC2)C(=O)c2ccccc2C1=O)c1ccccc1	6.28 µM (active)
CCC(=O)c1ccc(OCC(=O)Nc2ccc(N3CCOCC3)cc2N2CCOCC2)cc1	inactive
CC(C)(C)c1ccc(/C=C2\SC(=O)N(CCNC(=O)c3cccc(S(=O)(=O)N4CCOCC4)c3)C2=O)cc1	8.88 µM (active)
Cc1cc(C(=O)NC2CCCc3c2cnn3-c2ccccc2F)nc(C)n1 (stereo not given)	1.41 µM (active)
COc1cc(NC(=O)COc2ccccc2[N+](=O)[O-])ccc1NC(=O)c1cccs1	17.7 µM (active)
